In PubChem BioAssay:
The source made the active and inactive calls. Unless noted, how the calls were made is not given here.

Experiments:
[1] = compounds binding Alexa647 anti-His antibody – biochemical, small-molecule microarray, 635 nm fluorescence, artefact control for SMM control protein annotation, primary screen (AID 1128); conditions: higher = more signal;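 further: score merges feature fluorescence with signal-to-noise for each printed compound spot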
[2] = system: Human papillomavirus type 1a E7 protein (residues 1-88); test: HPV1a E7 small-molecule binders, primary screen, biochemical, small-molecule microarray, residues 1-88, 635 nm (AID 1129); conditions: small-molecule microarray binding, fluorescence 635 nm; higher = more signal
[3] = molecular target: Focal adhesion kinase 1 (Homo sapiens) (UniProt Q05397); test: PTK2 protein binding on printed compound slides – biochemical, small-molecule microarray, 635/667 nm fluorescence, BSA, DTT, primary screen (AID 1130); conditions: 635 nm fluorescence, higher = more signal;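 further: composite of spot emission at 667 nm and signal to noise over triplicate slides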
Sequence of Focal adhesion kinase 1 (Homo sapiens) (Q05397 whole entry, looked up): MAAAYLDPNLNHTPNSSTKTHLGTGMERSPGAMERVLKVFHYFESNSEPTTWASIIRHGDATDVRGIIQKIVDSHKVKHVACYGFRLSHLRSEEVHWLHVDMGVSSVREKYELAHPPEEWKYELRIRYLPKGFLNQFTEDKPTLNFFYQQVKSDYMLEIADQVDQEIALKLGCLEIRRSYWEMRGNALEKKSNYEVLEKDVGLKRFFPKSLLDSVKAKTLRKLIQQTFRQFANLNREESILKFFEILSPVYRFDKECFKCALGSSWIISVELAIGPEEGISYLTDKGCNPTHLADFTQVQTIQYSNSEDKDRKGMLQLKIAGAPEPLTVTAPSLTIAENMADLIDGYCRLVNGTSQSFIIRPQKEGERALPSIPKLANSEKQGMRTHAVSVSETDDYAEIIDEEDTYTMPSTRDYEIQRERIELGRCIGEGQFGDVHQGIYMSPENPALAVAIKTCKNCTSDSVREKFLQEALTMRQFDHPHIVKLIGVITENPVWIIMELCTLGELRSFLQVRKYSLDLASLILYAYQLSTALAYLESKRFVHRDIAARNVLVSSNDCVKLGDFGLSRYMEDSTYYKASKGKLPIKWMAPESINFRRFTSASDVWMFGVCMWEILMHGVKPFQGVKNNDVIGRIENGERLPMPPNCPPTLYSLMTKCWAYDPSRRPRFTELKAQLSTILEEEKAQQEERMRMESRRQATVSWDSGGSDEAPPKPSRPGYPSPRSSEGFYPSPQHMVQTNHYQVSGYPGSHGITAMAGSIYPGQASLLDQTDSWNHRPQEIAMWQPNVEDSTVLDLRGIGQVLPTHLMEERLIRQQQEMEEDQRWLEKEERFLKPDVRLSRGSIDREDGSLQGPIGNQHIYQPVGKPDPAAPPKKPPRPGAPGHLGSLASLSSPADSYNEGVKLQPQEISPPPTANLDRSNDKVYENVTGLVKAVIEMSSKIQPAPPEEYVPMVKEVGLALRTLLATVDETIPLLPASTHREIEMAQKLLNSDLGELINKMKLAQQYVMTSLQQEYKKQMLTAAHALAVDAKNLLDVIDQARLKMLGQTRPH

[4] = system: Fibrinogen (Alexa647-labelled); test: Alexa647-fibrinogen binding to printed small molecules – biochemical, small-molecule microarray, 635/667 nm fluorescence, artefact control for SMM control-protein annotation, profiling panel (AID 1131); conditions: fibrinogen-A647 binding fluorescence, higher = more signal;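 further: z-score merges 667 nm fluorescence with per-spot signal-to-noise over triplicate slides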
[5] = molecular target: Follistatin (Homo sapiens) (UniProt P19883); test: FST protein binding to printed compounds – biochemical, small-molecule microarray, 635/667 nm fluorescence, primary screen (AID 1132); conditions: 635 nm fluorescence, higher = more signal
Sequence of Follistatin (Homo sapiens) (P19883 whole entry, looked up): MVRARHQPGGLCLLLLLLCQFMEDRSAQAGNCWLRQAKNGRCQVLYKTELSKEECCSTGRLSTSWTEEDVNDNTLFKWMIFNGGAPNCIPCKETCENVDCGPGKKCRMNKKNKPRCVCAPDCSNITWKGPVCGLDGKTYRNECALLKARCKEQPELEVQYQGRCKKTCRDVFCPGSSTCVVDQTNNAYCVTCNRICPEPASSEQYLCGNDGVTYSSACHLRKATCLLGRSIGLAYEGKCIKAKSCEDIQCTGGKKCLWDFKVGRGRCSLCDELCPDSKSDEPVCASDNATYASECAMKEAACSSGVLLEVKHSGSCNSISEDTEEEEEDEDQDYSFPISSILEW

[6] = molecular target: Fibroblast growth factor 2 (Homo sapiens) (UniProt P09038); test: basic fibroblast growth factor binding to printed compounds – biochemical, small-molecule microarray, 635/667 nm fluorescence, primary screen (AID 1133); conditions: FGF2, fluorescence 635/667, higher = more signal
Sequence of Fibroblast growth factor 2 (Homo sapiens) (P09038 whole entry, looked up): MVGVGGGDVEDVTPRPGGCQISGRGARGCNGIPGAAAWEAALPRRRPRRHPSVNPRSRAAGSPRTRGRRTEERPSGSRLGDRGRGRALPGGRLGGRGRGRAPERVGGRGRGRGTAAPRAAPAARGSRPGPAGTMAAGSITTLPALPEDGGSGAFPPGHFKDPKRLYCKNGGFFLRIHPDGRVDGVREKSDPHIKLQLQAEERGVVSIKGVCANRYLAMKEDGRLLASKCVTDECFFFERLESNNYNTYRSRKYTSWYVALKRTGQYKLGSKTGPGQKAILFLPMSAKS

[7] = JC-1 mitochondrial potential readout, lung cancer cells – cell-based, A549, JC-1 fluorescence, basal, 24 h, 100 nL, profiling panel (AID 1138); conditions: higher = more signal;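 further: A549 lung adenocarcinoma cells under basal conditions with no added stimulus; test concentration not given here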
Lefty1 = Lefty1 protein binding to printed compounds – biochemical, small-molecule microarray, 635/667 nm fluorescence, primary screen (AID 1139); conditions: fluorescence 635/667, higher = more signal
[8] = system: wheat germ agglutinin (Triticum aestivum), Alexa647-labelled; test: Alexa647-WGA lectin binding to printed small molecules – biochemical, small-molecule microarray, 635/667 nm fluorescence, artefact control for SMM control-protein annotation, profiling panel (AID 1140); conditions: WGA-A647 binding, 635 nm fluorescence, higher = more signal;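 further: score merges 667 nm feature emission with signal to noise over triplicate slides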
[9] = molecular target: Luciferin 4-monooxygenase (Photinus pyralis) (UniProt P08659); test: inhibition of purified Photinus pyralis luciferase – biochemical, luminescence, purified enzyme, 2006 set, primary screen (AID 1141); conditions: purified firefly luciferase, SteadyGlo luminescence, 30 min; higher = more signal, called active from +8 up or from −8 down;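 further: cell-free assay with purified firefly luciferase at 100 ng per well in PBS; test concentration not given here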
Sequence of Luciferin 4-monooxygenase (Photinus pyralis) (P08659 whole entry, looked up): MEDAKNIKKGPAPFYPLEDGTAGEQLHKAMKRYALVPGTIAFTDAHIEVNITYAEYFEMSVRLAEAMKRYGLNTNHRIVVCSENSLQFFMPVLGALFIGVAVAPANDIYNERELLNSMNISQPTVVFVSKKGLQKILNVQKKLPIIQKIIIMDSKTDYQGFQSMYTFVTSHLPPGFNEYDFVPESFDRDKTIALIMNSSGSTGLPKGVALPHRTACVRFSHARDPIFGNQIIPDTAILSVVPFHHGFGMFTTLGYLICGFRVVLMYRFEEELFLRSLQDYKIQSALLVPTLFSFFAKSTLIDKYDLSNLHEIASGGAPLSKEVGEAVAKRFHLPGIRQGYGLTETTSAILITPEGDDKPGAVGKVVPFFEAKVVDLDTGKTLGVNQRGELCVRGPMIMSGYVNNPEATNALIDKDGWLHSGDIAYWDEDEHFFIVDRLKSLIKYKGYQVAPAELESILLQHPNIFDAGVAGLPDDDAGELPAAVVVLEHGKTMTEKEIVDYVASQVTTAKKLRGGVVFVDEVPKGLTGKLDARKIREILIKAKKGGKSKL

[10] = system: Wnt5a (protein binding on small-molecule microarray); test: small molecules binding Wnt5a protein – biophysical, small-molecule microarray, 635/667 nm fluorescence, primary screen (AID 1142); conditions: 635 nm fluorescence, higher = more signal;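 further: fluorescence read at 667 nm with signal to noise per printed feature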
[11] = ATP-based viability of Huh7 replicon cells – cell-based, CellTiter-Glo luminescence, basal, 48 h, cytotoxicity control for HCV replication inhibitor project, primary screen (AID 1143); conditions: higher = more signal, called active from +8 up or from −8 down;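 further: Huh7 hepatoma cells carrying a hepatitis C replication reporter with no stimulus; test concentration not given here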
[12] = Pseudomonas biofilm growth suppression – PAO1 strain, BacTiter-Glo luminescence, LB-PBS, primary screen (AID 1144); conditions: P. aeruginosa PAO1 biofilm, 12 h, higher = more signal
[13] = basal CRE-LacZ reporter activity in PC12 – cell-based, unstimulated, primary screen (AID 1145); conditions: no forskolin, luminescence, 4.5 h, higher = more signal, called active from +8 up or from −8 down
[14] = forskolin-driven CRE-LacZ activity in PC12 – cell-based, CRE-LacZ reporter, forskolin-stimulated, primary screen (AID 1146); conditions: luminescence, 4.5 h, higher = more signal, called active from +8 up or from −8 down;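 further: PC12 cells with 6xCRE LacZ reporter stimulated by forskolin 10 µM; beta-galactosidase reporter signal reflecting CREB driven transcription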
[15] = molecular target: Streptavidin (Streptomyces avidinii) (UniProt P22629); test: compounds binding control protein streptavidin – biophysical, small-molecule microarray, 635/667 nm fluorescence, artefact control for SMM compound annotation, primary screen (AID 1147); conditions: higher = more signal;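 further: signal reflects streptavidin binding to arrayed compounds as a control protein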
Sequence of Streptavidin (Streptomyces avidinii) (P22629 whole entry, looked up): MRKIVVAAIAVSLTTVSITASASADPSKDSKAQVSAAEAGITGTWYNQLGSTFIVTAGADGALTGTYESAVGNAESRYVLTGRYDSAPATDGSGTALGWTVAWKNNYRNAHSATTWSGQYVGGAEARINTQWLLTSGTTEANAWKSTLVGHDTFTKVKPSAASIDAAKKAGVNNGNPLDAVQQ

[16] = probe aInhba binding on compound microarray – biochemical, small-molecule microarray, 635/667 nm fluorescence, primary screen (AID 1148); conditions: higher = more signal;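 further: score merges 667nm spot fluorescence with signal-to-noise for antibody binding to printed compounds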
Torsin-1A (Homo sapiens) [17] = molecular target: Torsin-1A (Homo sapiens) (UniProt O14656); test: TOR1A wild-type binding on microarray – cell lysate, small-molecule microarray, lysate, 635/667 nm, primary screen (AID 1149); conditions: COS7 hTOR1A-WT lysate, 635 nm fluorescence, higher = more signal
Sequence of Torsin-1A (Homo sapiens) (O14656 whole entry, looked up): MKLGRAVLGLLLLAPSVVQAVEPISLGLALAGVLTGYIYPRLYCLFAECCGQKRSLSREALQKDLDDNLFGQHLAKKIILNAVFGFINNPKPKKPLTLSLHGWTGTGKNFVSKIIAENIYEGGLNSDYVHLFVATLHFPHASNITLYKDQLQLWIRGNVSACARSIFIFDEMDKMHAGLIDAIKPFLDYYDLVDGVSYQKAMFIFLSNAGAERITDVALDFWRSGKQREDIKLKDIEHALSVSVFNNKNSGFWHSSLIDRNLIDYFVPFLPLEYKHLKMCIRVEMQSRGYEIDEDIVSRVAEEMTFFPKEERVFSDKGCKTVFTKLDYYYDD

Torsin-1A (Homo sapiens) [18] = molecular target: Torsin-1A (Homo sapiens) (UniProt O14656); test: torsin A mutant lysate binding on microarrays – cell lysate, small-molecule microarray, COS7 lysate, 635/667 nm fluorescence, primary screen (AID 1150); conditions: COS7 hTOR1A mutant lysate, 635 nm fluorescence, higher = more signal;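 further: score pools 667 nm emission and signal to noise measuring lysate protein binding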
[19] = system: Sonic hedgehog protein (Shh); test: Sonic hedgehog microarray binding compounds – biochemical, small-molecule microarray, 635/667 nm fluorescence, primary screen (AID 1151); conditions: 635 nm fluorescence, higher = more signal;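 further: Shh protein binding to compounds spotted on small-molecule microarray slides; score combines spot fluorescence intensity with signal-to-noise across triplicate slides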

Row | SMILES | composite z-score [1] | composite z-score [2] | composite z-score [3] | composite z-score [4] | composite z-score [5] | composite z-score [6] | z-score [7] | composite z-score (Lefty1) | composite z-score [8] | z-score [9] | composite z-score [10] | z-score [11] | z-score [12] | z-score [13] | z-score [14] | composite z-score [15] | composite z-score [16] | composite z-score (Torsin-1A (Homo sapiens) [17]) | composite z-score (Torsin-1A (Homo sapiens) [18]) | composite z-score [19]
1 | Cc1ccc(S[C@]2(C(=O)O)CC(=O)N(C(C)C)[C@@H]2c2ccc(CO)cc2I)cc1 | 3.36 | 0.476 | 0.929 | 0.432 | 1.12 | 0.253 | 1.33 | -0.176 | 0.939 | -2.26 (inactive) | -0.0822 | -2.86 (inactive) | -0.29 (inactive) | 0.324 (inactive) | 0.289 (inactive) | 0.513 | 0.516 | 0.523 | 0.202 | -0.189
2 | COc1cc2c(cc1OC)CN(C(=O)[C@@H]1[C@H]3C(=O)O[C@H](c4ccccc4)[C@H](c4ccccc4)N3[C@H](c3ccccc3OCCO)[C@@]13C(=O)Nc1ccc(C#CCCO)cc13)CC2 | 1.94 | 1.15 | 0.222 | 0.966 | 1.27 | 0.409 | -0.426 | 0.904 | 0.988 | -0.785 (inactive) | 0.283 | -1.65 (inactive) | 0.219 (inactive) | 0.505 (inactive) | -0.988 (inactive) | 0.442 | 0.196 | 0.0499 | 0.344 | 1.13
3 | COC(=O)[C@@]1(Cc2ccc(OC)cc2)[C@H]2c3cc(C(=O)N(C)C)n(Cc4ccc(S(C)(=O)=O)cc4)c3C[C@H]2CN1C(=O)c1ccccc1 | 1.84 | 1.26 | 1.07 | 0.849 | 1.11 | -0.56 | 0.956 | 0.0038 | 1.23 | 1.75 (inactive) | -0.0427 | -2.9 (inactive) | -1.05 (inactive) | -1.14 (inactive) | -1.33 (inactive) | 1.24 | 0.431 | 2.24 | 1.29 | -0.599
4 | COC(=O)[C@]1(CCC(=O)OC(C)(C)C)N=C(c2ccc(OCCCO)cc2)O[C@@H]1c1ccccc1CN=[N+]=[N-] | 0.0121 | 1.06 | 0.348 | 0.666 | 1.13 | 0.283 | -0.208 | -0.477 | 0.095 | -0.76 (inactive) | 0.714 | -4.56 (inactive) | 0.283 (inactive) | 1.77 (inactive) | -0.955 (inactive) | 0.0874 | 0.24 | -0.351 | -0.0282 | 0.712
5 | O=C1N[C@@H](Cc2ccccc2)C(=O)N2[C@@H]1C[C@@H](C(=O)O)[C@H]2c1cccc(OCCO)c1 | 3.3 | 1.03 | 0.27 | 0.56 | 1.38 | 1.43 | 0.849 | 1.49 | 0.552 | -1.91 (inactive) | 0.0465 | -0.333 (inactive) | -0.965 (inactive) | 0.692 (inactive) | 0.321 (inactive) | 0.0555 | -0.128 | 1.14 | 0.719 | 1.77
6 | C=CCC(OC(C)=O)[C@@H]1[C@@H](N(Cc2ccc(-c3cccc(C(F)(F)F)c3)o2)C(=O)c2ccc(C)cc2)c2cc(OCCCO)ccc2N1C(=O)Cc1ccc2ccccc2c1 (stereo not given in full) | 0.357 | -1.49 | 0.0103 | 0.658 | 0.107 | -0.358 | 0.71 | -0.454 | 0.234 | -0.453 (inactive) | -0.125 | -0.0329 (inactive) | -0.568 (inactive) | -1.1 (inactive) | -0.0977 (inactive) | -0.269 | -0.024 | -0.563 | -0.702 | 0.223
7 | COc1cc(Br)cc(C(O)C2C=CC3C(=O)N(C)C(=O)C3N2N2CCCCC2)c1OC (stereo not given) | 0.286 | 0.665 | 0.446 | -0.83 | -1.02 | -1.38 | -0.85 | -1.12 | -0.0965 | -0.141 (inactive) | -0.274 | 0.4 (inactive) | -0.311 (inactive) | 0.822 (inactive) | 0.641 (inactive) | -0.39 | -0.016 | 0.167 | 0.0369 | -1.49
8 | O=C(NCCN1CCOCC1)C1N=C(c2ccc(OCCCO)cc2)N(c2ccccc2)O1 (stereo not given) | 1.22 | 1.29 | 0.124 | 0.545 | 1.52 | 1.58 | 1.23 | 0.813 | 0.61 | -8.16 (active) | 0.889 | 0.213 (inactive) | 1.27 (inactive) | 1.78 (inactive) | 0.552 (inactive) | 0.284 | 0.0219 | 1.86 | 2.3 | 1.42
9 | COc1cc2c(cc1OC)CN(C(=O)[C@H]1[C@@H]3C(=O)O[C@@H](c4ccccc4)[C@@H](c4ccccc4)N3[C@@H](c3ccc(O)cc3)[C@]13C(=O)Nc1ccccc13)CC2 | 1.65 | 1.19 | 0.81 | 0.253 | 0.354 | 0.39 | -0.517 | 0.331 | 0.115 | -0.204 (inactive) | 0.0185 | -1.57 (inactive) | -0.219 (inactive) | 0.358 (inactive) | 0.282 (inactive) | -0.805 | 0.417 | 0.191 | 1.36 | 0.931
10 | C=C(CCCC)/C(=C/C[C@@H](OC(=O)c1ccncc1)c1ccc(OCCO)cc1)c1cc(C(=O)OC)ccc1OC | 0.551 | 1.12 | 0.0056 | -0.117 | 0.641 | 0.0097 | 1.21 | 0.865 | 0.229 | -0.551 (inactive) | -0.109 | -1.43 (inactive) | -0.0194 (inactive) | 2.32 (inactive) | 1.99 (inactive) | 0.378 | -0.128 | 0.0383 | 0.111 | 1.41
